Each structure is given as a SMILES string. In all, about 330,000 compounds went through this assay and about 2,600 (0.79%) were called active. The sample holds actives, similar compounds and a random draw of the others, so the mix is not that of the screen.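 The calls were made as follows: active = mean ATP rescue above about 67%, or every replicate alone reaching that limit (limit read from the data, passing the limit was not always enough); inconclusive = no clear call, values can overlap the other calls; inactive = mean under the limit and some replicate under it.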

A short description of the assay: suppressors of statin myotoxicity in C2C12 myotubes, primary screen, cell-based, single point, plate reader (AID 602340).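 Also: myotubes were challenged with 10 µM simvastatin during compound exposure.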 The note with it: C2C12 myotubes + simvastatin, ATP luminescence, 48 h; at 7.49 µM; stronger effect = higher value; scaled: DMSO 0, geranylgeraniol control 100.
Turning to `C[C@H]1CCCCO[C@H](CN(C)C(=O)Nc2ccccc2)[C@@H](C)CN([C@@H](C)CO)C(=O)c2cc(NC(=O)Nc3ccc4c(c3)OCO4)ccc2O1`, the rescue of ATP level was -0.0505% (inactive).
The result for `Cn1c(=O)n(C)c2cc(/C=N/NC(=O)c3cccc(Br)c3)ccc21` reads 70.7% (active).
The result for `COc1cccc(NC(=O)N(C)C[C@@H]2Oc3ncc(Br)cc3C(=O)N([C@@H](C)CO)C[C@H]2C)c1` reads 17.2% (inactive); that for `COc1ccc2[nH]c(=O)c(CN(Cc3cccnc3)S(=O)(=O)c3ccccc3F)cc2c1`, -38.6% (inactive).
With `OCCCNc1nc(-c2ccccc2)c2cc(Cl)ccc2n1` the figure was 1.1% (inactive); with `Cc1noc(C)c1NC(=O)N[C@@H]1CC[C@H](CCNC(=O)C2CCC2)O[C@@H]1CO`, 3.99% (inactive); with `Fc1ccccc1COc1cccc2cccnc12`, 8.73% (inactive).
As to `COc1ccccc1CNC(=O)C1CCN(c2nc3ccccc3o2)CC1`, the rescue of ATP level is 15.8% (inactive).
For `CN1CCN(CCCNC(=O)c2ccc(/C=C3\Oc4ccccc4N(Cc4ccc(Cl)cc4)C3=O)cc2)CC1`, the rescue of ATP level was 88.6% (active).
With `COc1ccccc1C(=O)NC(=S)Nc1ccccc1N1CCCCC1` the figure was 0.351% (inactive); with `COc1cccc(S(=O)(=O)Nc2ccc3c(c2)C(=O)N(C)C[C@@H](OC)[C@H](C)CN(C(=O)Cc2cccnc2)[C@H](C)CO3)c1`, 7.32% (inactive).
Turning to `CCc1ccc(N2CC(C(=O)N3CCCCCC3)CC2=O)cc1` (stereo unspecified), the rescue of ATP level was -5.19% (inactive).
In the case of `CCCNC(=O)N1[C@H](CNC(C)=O)[C@@H](c2ccc(C3=CCCC3)cc2)[C@@H]1CO`, the rescue of ATP level is 17.7% (inactive).
The result for `CCOC(=O)c1c(-c2ccccc2)oc2ccc(OCC(N)=O)cc12` reads -0.453% (inactive); that for `O=C(O)C1CC=CCC1C(=O)NCCc1ccccc1` (stereo unspecified), 104% (active); that for `CCOc1ccc(Nc2nc(Cc3nnc(SCC(=O)NC4CCCC4)n3C)cs2)cc1`, 33.9% (inactive).
As to `CO[C@@H]1CC[C@@H]2CCOc3ccc(C#N)cc3C(=O)N(C)[C@H](C)C(=O)N(C)C[C@@H]1O2`, the rescue of ATP level is 4.94% (inactive).
For the compound `CC=Cc1ccc2n(c1=O)C[C@@H]1[C@@H](CO)[C@H](C(=O)NCC)[C@H]2N1CCC(F)(F)F` (mixture of isomers), the rescue of ATP level was 12.8% (inactive).
For the compound `CO[C@H]1CN(C)C(=O)c2ccc(NS(C)(=O)=O)cc2OC[C@@H](C)N(C(=O)c2ccc3c(c2)OCO3)C[C@@H]1C`, the rescue of ATP level was -7.88% (inactive).
In the case of `CCOC(=O)Nc1ccc(NC(=O)OCC)cc1`, the rescue of ATP level was -0.0995% (inactive).
With `COc1ccc(S(=O)(=O)Nc2cccc3c2O[C@@H](CN(C)C(=O)Nc2ccccc2)[C@@H](C)CN([C@H](C)CO)C3=O)cc1` the figure was -38.3% (inactive); with `COc1ccc(-c2ccc3n(c2=O)C[C@@H]2[C@@H](CO)[C@H](C(=O)Nc4ccccc4)[C@H]3N2C)cc1`, -0.124% (inactive).
Turning to `CCCNC(=O)N[C@@H]1CC[C@@H](CCn2cc(C3CC3)nn2)O[C@@H]1CO`, the rescue of ATP level was 4.61% (inactive).
Turning to `CC(=O)C1=C(O)C(=O)N(c2ccc(Br)cc2)C1c1ccc([N+](=O)[O-])cc1` (stereo unspecified), the rescue of ATP level is 4.28% (inactive).
With `O=C(N[C@@H]1CC[C@@H](CCNS(=O)(=O)Cc2ccccc2)O[C@@H]1CO)c1ccccc1F` the figure was -15% (inactive); with `O=C(Nc1ccccc1)Oc1cccc2cccnc12`, 101% (active); with `Oc1ccc(-c2onc3ccc(Cl)cc23)cc1`, 108% (active).
Take `C[C@@H]1CCCCO[C@@H](CN(C)S(C)(=O)=O)[C@H](C)CN([C@@H](C)CO)C(=O)c2cc(NS(=O)(=O)c3ccc(F)cc3)ccc2O1`: the rescue of ATP level was 132% (active).
For `COC(=O)C[C@H]1CC[C@H](NC(=O)Nc2ccc(C(F)(F)F)cc2)[C@H](CO)O1`, the rescue of ATP level is -6.07% (inactive).
For `CO[C@@H]1CN(C)C(=O)c2cc(NC(=O)c3cccc(F)c3)ccc2OC[C@H](C)N(C)C[C@@H]1C`, the rescue of ATP level was 6.21% (inactive).
Consider `CO[C@H]1CN(C)C(=O)c2ccc(NC(=O)c3ccccc3F)cc2OC[C@H](C)N(C(=O)c2ccccc2F)C[C@H]1C`, for which the rescue of ATP level is -0.874% (inactive).
The result for `CN(C)C(=O)c1cccc(-c2ccc3c(c2)[C@H]2[C@H](CCN2S(=O)(=O)c2cn(C)cn2)[C@@H](CO)N3)c1` reads 13.8% (inactive); that for `COc1ccc(NC(=O)CCCC(=O)c2ccccc2)cc1`, 4.33% (inactive).
With `C[C@@H]1CCCCO[C@H](CN(C)C(=O)Nc2cccc3ccccc23)[C@@H](C)CN([C@H](C)CO)C(=O)c2cc(NS(=O)(=O)c3cccs3)ccc2O1`, the rescue of ATP level was -12.1% (inactive).
With `Cc1nn(Cc2ccccc2Cl)c(C)c1NC(=O)Cn1nc([N+](=O)[O-])c(Cl)c1C` the figure was 13.1% (inactive); with `CC(C)NC(=O)N(C)C[C@H]1Oc2ccc(N(C)C)cc2C(=O)N([C@@H](C)CO)C[C@H]1C`, 70.4% (active); with `COc1cccc(NC(=O)CN(C)C(=O)/C=C/c2cn(-c3ccccc3)nc2-c2cccs2)c1`, -0.997% (inactive).
In the case of `O=C(Nc1ccccc1)N1C[C@@H]2[C@H](c3ccccc31)[C@H](CO)N2C(=O)c1ccccn1`, the rescue of ATP level is -4.63% (inactive).
With `Cc1cc(NC(=O)c2cc(-c3cccs3)on2)nn1Cc1ccc(Cl)cc1` the figure was 143% (active); with `CO[C@H]1CN(C)C(=O)c2cc(NC(=O)C3CCOCC3)ccc2OC[C@@H](C)N(Cc2cccnc2)C[C@@H]1C`, 11.4% (inactive).
The result for `COCC(=O)N1C[C@H]2[C@@H](c3ccccc31)[C@@H](CO)N2C(=O)NC(C)C` reads 17% (inactive); that for `COc1ccccc1CNC(=O)C[C@@H]1CC[C@H](NC(=O)CN(C)C)[C@@H](CO)O1`, 2.77% (inactive).
The result for `CCn1nnnc1SCC(=O)c1ccc(C)cc1C` reads 122% (active); that for `O=C(NCC[C@@H]1CC[C@H](NC(=O)Nc2cc(F)ccc2F)[C@@H](CO)O1)Nc1ccc(Cl)cc1`, 2.28% (inactive).
As for `CCN1CCN(CCCCOc2ccccc2F)CC1`, the rescue of ATP level was 12.7% (inactive).
The result for `CCC(CC)c1nnc(NS(=O)(=O)Cc2ccccc2)s1` reads 117% (active); that for `C[C@@H]1CCCCO[C@H](CN(C)C(=O)Nc2cccc3ccccc23)[C@@H](C)CN([C@H](C)CO)C(=O)c2cc(NC(=O)Nc3ccc4c(c3)OCO4)ccc2O1`, -47.9% (inactive).
On to `O=C(Nc1ccccc1F)N[C@@H]1CC[C@H](CC(=O)N2CCCCC2)O[C@H]1CO`, for which the rescue of ATP level is 4.38% (inactive).
The result for `CCC(=O)Nc1ccccc1N1CCN(S(C)(=O)=O)CC1` reads 5.38% (inactive); that for `CCC1(CC)NC(=O)N(CC(=O)OCC(=O)c2cc(C)c(C)cc2C)C1=O`, 8.64% (inactive).
For `COc1ccc(S(=O)(=O)N(C)C[C@H]2Oc3c(NC(=O)C4CCOCC4)cccc3C(=O)N([C@@H](C)CO)C[C@@H]2C)cc1`, the rescue of ATP level was -29.4% (inactive).
In the case of `Cc1ccc2nc(N3CCN(C(=O)c4ccco4)CC3)sc2c1`, the rescue of ATP level is 0.517% (inactive).
The result for `O=C(N[C@H]1CC[C@@H](CCn2cc(Cc3ccccc3)nn2)O[C@H]1CO)c1cnccn1` reads -1.98% (inactive); that for `C[C@@H]1CN([C@H](C)CO)C(=O)Cc2cc(NC(=O)CCC(F)(F)F)ccc2O[C@@H]1CN(C)Cc1ccncc1`, -15.3% (inactive); that for `COCC(=O)Nc1ccc2c(c1)C(=O)N(C)[C@H]1CC[C@@H](CC(=O)Nc3cn(C)nc3C)O[C@@H]1CO2`, -1.7% (inactive).
For `Cc1nc(-c2ccc(F)cc2)c(CC(=O)N2CCN(S(=O)(=O)c3ccc(F)cc3)CC2)s1`, the rescue of ATP level was -5.66% (inactive).
As for `CCN1C(=O)N[C@@H](c2ccccc2)C(C(=O)OC)=C1C`, the rescue of ATP level was -1.21% (inactive).
With `Cc1ccc(O)c(CNc2nc3ccccc3[nH]2)c1` the figure was 2.19% (inactive); with `O=C(NCc1ccco1)c1ccc(Cn2c(=O)c3sccc3n(Cc3ccc(F)cc3)c2=O)cc1`, -13.7% (inactive); with `COc1ccc(C2CC(=O)Nc3sc(=N)c4c(N)c(C#N)c(N)nc4c32)cc1OC` (stereo unspecified), -2.72% (inactive).
With `CN(CCO)Cc1csc2ccc(Br)cc12`, the rescue of ATP level was 14.5% (inactive).
For `CN1[C@@H]2c3ccc(C4=CCCCC4)c(=O)n3C[C@H]1[C@H](CO)[C@H]2C(=O)NCc1ccc(F)cc1`, the rescue of ATP level was 12.7% (inactive).
The result for `CO[C@H]1CN(C)C(=O)c2ccc(NC(=O)C3CCC3)cc2OC[C@@H](C)N(Cc2ccccn2)C[C@H]1C` reads 9.17% (inactive); that for `O=C(NCc1nnnn1-c1ccc(Cl)cc1)c1ccc([N+](=O)[O-])o1`, 89% (active).
On to `Cc1nn(C)c(Oc2ccc(Cl)cc2)c1C=O`, for which the rescue of ATP level was 15.3% (inactive).
The result for `C[C@H](CO)N1C[C@H](C)[C@H](CN(C)Cc2ccncc2)Oc2ccc(NS(=O)(=O)c3cn(C)cn3)cc2C1=O` reads -11.2% (inactive).
The result for `CCCNC(=O)N1[C@@H]2CN(C)c3ccccc3[C@@H]2[C@@H]1CO` reads 9.21% (inactive); that for `CC1(C)Cc2cccc(OCC(N)=O)c2O1`, 113% (active).
With `CC(=O)NC[C@H]1[C@H](c2ccccc2)[C@@H](CO)N1C(=O)Cc1cccnc1` the figure was 7.36% (inactive); with `Cc1nn(C)c(Oc2ccccc2)c1CCNS(=O)(=O)c1ccc(F)cc1`, 8.55% (inactive).
On to `CC(C)NC(=O)NC(=O)COC(=O)c1ccc(NC(=O)CC#N)cc1`, for which the rescue of ATP level was 113% (active).
With `CCCN(C)C[C@@H]1Oc2ncc(C#CC3CC3)cc2C(=O)N([C@H](C)CO)C[C@H]1C`, the rescue of ATP level was 8.64% (inactive).
For `COc1ccc(OC)c2c(N)c(C#N)c(C(F)(F)C(F)(F)F)nc12`, the rescue of ATP level was 89.2% (active).
The result for `Cc1ccc(C(=O)NNC(=O)CSc2nnc3ccccn23)cc1` reads 0.262% (inactive); that for `COc1ccc(S(=O)(=O)Nc2ccc3c(c2)C(=O)N([C@@H](C)CO)C[C@H](C)[C@H](CN(C)Cc2ccc4c(c2)OCO4)OCCCC[C@H](C)O3)cc1`, -65.3% (inactive).
`Cc1cccc(N(CC(O)CN(C)C)S(=O)(=O)c2ccccc2)c1` (stereo unspecified): the rescue of ATP level was -10.1% (inactive).

Source of the values: PubChem BioAssay AID602340 (Broad Institute, 2012).
